Source: PubChem BioAssay
EP2 modulator = modulators of human EP2 prostaglandin E2 receptor | 260,000 tested, 0.83% active | P43116 | induction, % at 25 µM | EP2-expressing cells, cAMP HTRF FRET, PGE2 co-stimulation;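 active means compounds whose cAMP rise, as percent of the full-agonist control response, exceeds 60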;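 further: rat C6 glioma line stably carrying human EP2 under a CMV promoter; the protocol text gives 20 µM as final concentration; 100% = response of wells given 1 µM PGE2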
CHT PAM = human CHT allosteric activation | Q9GZV3 | CHT-expressing cells, membrane potential dye, choline EC20; hits give high values; LV-AA mutant CHT in HEK293 cells | B-score at 10 µM | 310,000 tested, 0.49% active;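 active means initial fluorescence not abnormally high and integrated response B-score, plate-corrected, over 3 SD above library mean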
Target sequence (Q9GZV3 whole entry, looked up): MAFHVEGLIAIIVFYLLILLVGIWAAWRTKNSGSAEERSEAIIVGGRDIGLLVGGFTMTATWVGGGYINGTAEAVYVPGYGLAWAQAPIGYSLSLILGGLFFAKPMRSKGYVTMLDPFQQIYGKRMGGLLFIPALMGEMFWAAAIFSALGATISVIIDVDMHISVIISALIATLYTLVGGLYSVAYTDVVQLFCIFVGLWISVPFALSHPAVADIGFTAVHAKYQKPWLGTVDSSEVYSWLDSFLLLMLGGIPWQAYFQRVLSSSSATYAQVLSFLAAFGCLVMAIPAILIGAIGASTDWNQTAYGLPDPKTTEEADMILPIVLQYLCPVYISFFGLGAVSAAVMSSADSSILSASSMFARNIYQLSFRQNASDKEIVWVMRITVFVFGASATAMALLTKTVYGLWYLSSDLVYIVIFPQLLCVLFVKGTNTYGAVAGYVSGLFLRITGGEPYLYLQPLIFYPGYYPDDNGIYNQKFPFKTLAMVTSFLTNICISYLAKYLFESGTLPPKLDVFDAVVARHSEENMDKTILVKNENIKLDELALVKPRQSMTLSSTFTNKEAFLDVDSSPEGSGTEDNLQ
PGE2 EP2 inh = blocks the human prostaglandin E2 receptor EP2; 260,000 tested, 0.52% active; P43116; C6 glioma cells expressing human EP2, cAMP TR-FRET; cells stimulated with saturating PGE2; inhibition, % at 25 µM; AID 1422;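 active means percent inhibition above 40 after rounding to a whole number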;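 further: rat C6 glioma host cells with rolipram phosphodiesterase inhibitor present; the protocol text gives 20 µM as final concentration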
CHT inh = inhibits the human high affinity choline transporter. Q9GZV3. CHT-expressing cells, membrane potential dye, choline response; hits give low values. B-score at 10 µM. 310,000 tested, 0.86% active. AID 488975;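 active means B-score over 3 SD under the library average, and starting fluorescence ratio not unusually high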;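 further: choline stimulus applied at its EC90 after an EC20 pre-addition; B-score computed on integrated fluorescence ratio after choline addition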
CHT act confirm = confirmation of human choline transporter (CHT) activators. shares compounds with CHT PAM. CHT-expressing cells, membrane potential dye fluorescence (FDSS); % of choline EC20–EC90 response window; HEK293 expressing CHT LV-AA mutant; choline added at its EC20. activation, % at 10 µM. 2,500 tested, 91% active;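 active means primary screen active, with duplicate mean activation above negative control mean plus 3 SD, cut at about 11% in these data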
HEK293 MP dye = activity in parental HEK293 cells lacking CHT | shares compounds with CHT PAM | membrane potential dye fluorescence (FDSS); measured after EC20 choline addition | ratio readout change at 10 µM, hits read low | 2,500 tested, 62% active;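 active means duplicate-averaged ratio beyond 3 SD from buffer wells, up or down, though filed actives are nearly all decreases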
The depositor's hits bear a star; i = inactive; · = no result shown; ! = not confirmed by another sample. The list is not random: actives were taken first. Their share in the collection is about 2.1%.

SMILES	EP2 modulator	CHT PAM	PGE2 EP2 inh	CHT inh	CHT act confirm	HEK293 MP dye
Cn1ccnc1C1(O)CC2CCC(C1)N2CC(=O)NCc1ccc(F)cc1 (stereo unspecified)	-75	·	·	·	·	·
COc1cc2c3c(c1OC)-c1cc(O)ccc1CC3NCC2 (stereo unspecified)	16	i	10	i	48*	-42*
Cc1cc(N2CCOCC2)nc2ccc(NC(=O)CCC(=O)N3CCC4(CC3)OCCO4)cc12	27	i	·	i	53*	-38*
Clc1ccc(CCC(Cn2ccnc2)Sc2c(Cl)cccc2Cl)cc1 (stereo unspecified)	·	i	·	i	30*	-27*
N#CC1=C(S)N(c2ccccc2)C(c2cccnc2)NC1=O (stereo unspecified)	-22	·	9	·	·	·
N=C1c2ccccc2CN1NC(=O)c1ccccc1	18	i	7	i	·	·
O=c1oc2ccccc2c(O)c1C1c2ncccc2-c2c1c(=O)oc1ccccc21 (stereo unspecified)	-4	·	13	·	·	·
CCn1nc(CC(=O)N(CCN(C)C)Cc2ccc(F)cc2)c2ccccc2c1=O	-31	·	4	·	·	·
CN(C)C(=O)Oc1cccc(OCc2n(C)c3ccccc3[n+]2C)c1	12	7*	9	i	55*	-42*
COc1cccc(C2(O)CCN(CCNC(=O)c3c(C)noc3C)CC2)c1	-9	·	7	·	·	·
CN1CCc2nc3sc(C#N)c(N)c3c(-c3cccs3)c2C1	-5	8.5*	12	i	39*	-59*
CN(C)CCN(C(=O)Cc1csc(-c2cccc(F)c2)n1)C1CCCC1	-60	·	13	·	·	·
COC(=O)C1=C(N)Oc2c(c(=O)oc3ccccc23)C1c1cccc(C(F)(F)F)c1 (stereo unspecified)	-11	·	6	·	·	·
CCOC(=O)c1c(N)n(CCN2CCCCC2)c2nc3ccccc3nc12	7	i	18	i	29*	-42*
CC(=O)O[C@H]1CC[C@H]2[C@H]3CCC4=C[C@@H](C5SCCS5)[C@H](OC(C)=O)C[C@]4(C)[C@@H]3CC[C@]12C	28	·	30	·	·	·
CC1(C)C2C[C@@H](O)[C@]3(C)C(CC[C@@]4(C)[C@H](c5ccoc5)CC5OC543)[C@@]2(C)[C@@H](O)C[C@H]1O (stereo partly specified)	9	·	5	·	·	·
CCN(CC)C1=NC(=[N+](CC)CC)c2ccccc21	-17	8.7*	8	i	64*	-56*
COc1ccc2c3c1OC1C(OC)C=CC4C(C2)CN(C)CC341 (stereo unspecified)	-21	·	23	·	·	·
O=[N+]([O-])c1cc(-c2ccc([As](=O)(O)O)cc2)ccc1[As](=O)(O)O	-3	i	47*!	i	·	·
CN(C)CCN(C(=O)Cc1csc(-c2ccccc2F)n1)C1CCCCC1	-74	·	6	·	·	·
CCCCCn1c(=O)c(C(=O)NCc2ccncc2)c(O)c2ccccc21	33	i	14	i	31*	i
Cc1cc(C)n2nc(C)[n+](C)c2n1	5	8*	14	i	60*	-34*
CN1C2CC3C[C@H]1C(O3)C2O (stereo partly specified)	-5	·	14	·	·	·
CNC(=S)N(C)CCc1cc2c(c(OC)c1/C=C1/C(=O)NC(=O)N(C)C1=O)OCO2	14	6.6*	11	i	37*	-54*
COc1ccc(C(=O)OC2C[C@H]3CC[C@H](C2)N3C)cc1OC (stereo partly specified)	·	6.6*	·	i	40*	-32*
SMILES	EP2 modulator	CHT PAM	PGE2 EP2 inh	CHT inh	CHT act confirm	HEK293 MP dye
O=[N+]([O-])c1ccc(C[n+]2c(-c3ccccc3)cc(-c3ccccc3)cc2-c2ccccc2)cc1	·	i	·	i	49*	-47*
Cc1cc(NC(=O)CN2C3CCC2CC(O)(c2nccn2C)C3)no1 (stereo unspecified)	-12	·	·	·	·	·
COc1ccc(NC(=O)c2cc([N+](=O)[O-])ccc2N2CCNCC2)cc1	-11	i	7	i	54*	-59*
COc1ccccc1/C=C/CN1C2CCC1CC(O)(c1nccn1C)C2 (stereo unspecified)	11	·	7	·	·	·
O=[N+]([O-])c1ccc(N2CCNCC2)cc1NCC1CCCO1 (stereo unspecified)	9	9*	8	i	56*	-66*
CN1CCN(c2ccc3nccnc3c2)CC1	9	i	9	i	16*	i
c1ccc(-c2[nH]c(-c3ccccc3)[n+](CC3CO3)c2-c2ccccc2)cc1 (stereo unspecified)	42	i	6	i	25*	i
CN(C)CCN(Cc1ccccc1F)C(=O)Cc1nn(C)c(=O)c2ccccc12	-5	·	7	·	·	·
COc1ccc(C(F)(F)F)cc1N1C(=O)CC(=O)NC1=O	2	·	9	·	·	·
Cc1cc(C)[n+](CCCC[n+]2c(C)cc(C)cc2C)c(C)c1	·	7.9*	·	i	73*	-99*
COc1cc2c(c(OC)c1OC)-c1ccc(O)c(=O)cc1[C@@H](NC(C)=O)CC2	13	·	6	·	·	·
N=C1c2ccccc2CN1c1cccc([N+](=O)[O-])c1	-8	i	4	i	54*	-38*
OCCOc1ccc(CN2C3CCC2CC(O)(c2ccccc2F)C3)cc1 (stereo unspecified)	3	·	10	·	·	·
Cc1ccc(C)c(-n2c(C)nc3ccccc3c2=O)c1	6	i	6	i	·	·
CN1CCN(c2ncnc3c2cnn3C)CC1	-6	i	6	i	52*	-59*
COc1ccc(-c2nc(C)sc2CC(=O)N(C)CCN(C)C)cc1OC	-14	·	3	·	·	·
O=C1Nc2ccccc2/C1=C/c1cnc[nH]1	1	i	4	i	45*	-30*
C[n+]1c(-c2ccccc2)cc(-c2ccc(Cl)cc2)cc1-c1ccccc1	-13	7.2*	8	i	30*	-29*
O=C(CN1C(=O)CN=C(c2ccc(Cl)cc2)c2c1sc1c2CCCC1)NCc1ccco1	-33	·	27	·	·	·
O=[N+]([O-])c1ccc(N2CCCC2)cc1N/N=C1\CN2CCC1CC2	21	6.5*	3	i	55*	-73*
CCN(CC)CCN1Cc2ccccc2C1=N	-26	11*	4	i	75*	-73*
Cc1cc(-c2ccccc2)cc(C)[n+]1Cc1ccccc1	·	7.4*	·	i	12*	-29*
COc1ccc(C2(O)CC3CCC(C2)N3Cc2cc(OC)c(OC)cc2C)cc1 (stereo unspecified)	-48	·	4	·	·	·
O=C1NC(=O)C(=Cc2csc3ccccc23)C(=O)N1	-31	i	14	i	·	·
COCCN1Cc2cc(=O)n3c([nH]c4ccccc43)c2C1=N	-18	i	7	i	53*	-42*
